40 sequences from the supplement of paper PMC6555819 can be followed below.

The first assay relates to RXRa DBDmut IVT, anti-RXR (DBD mutation: RXRa K156A/R161A, NR concentration 90 nM). As to the kind of experiment: PBM binding z-score (relative to random genomic background probes); higher = stronger binding; sequences stand for … in GC…GCGATTGACAGCGTAGAATGAAGG
A digest of the protocol:
(§1)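 Scanned fluorescence from custom Agilent 4×180K protein-binding microarrays was regression-normalized. Binding z-scores use random background probes as reference. Ligand-free nuclear receptor dimers were incubated on the arrays for 1 h and detected with antibodies against each partner (one per run).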
On to CAAACTAGGTCGAAGGTCAAAGTCGAGCCAACCA, for which the PBM binding z-score amounted to 1.85.
On to GCGACTGGGGCATCAGCAGGTTACTATAACTTAA, for which the PBM binding z-score came out at 0.136.
Same read-out and setting: under CGAACGAGGCCATGAGTTGATAGCAAATGCCGAT stands 0.851.
Take ATCGAAATGTCGACGAGGTGAGTATACACCGTTT: the PBM binding z-score is -0.0108.
Sequence CCTACTGCGCCAAAAAGGTCATTGATGCCGATAA came in with a PBM binding z-score of 1.65.
TAGCCTAGGTCATGCGAGCCAGTATAGTGTCGGC came in with a PBM binding z-score of 0.876.
CCTATTTGGTCAAGGTCACACACGCTATAGGTAC: the PBM binding z-score was determined as 2.35.
Same read-out and setting: under GGAAAGAGGGCAAGTTGATAGCAGAGTTTGATGG stands 1.94; under ATACGTAGGTTAGCTGGGGTCATTCAGACTAGGC, 1.65; under GGAACGAGGGCAAGTTTATAGCAGAGTTTGATGG, 2.62.
Same read-out and setting: the result for TAGCCTAGGTCAGATCGGGCCAGTTTACGCTATA reads -0.346; that for CCTTACGGCTCACGAGGTTATAGCACGACGAGCG, 0.229; that for GCTTTTAGATCAAGGTTAAGAAAGACTAAGCTAA, 0.874.
CGTCCAAGGTTAAAGGTCAGTGAAGAGATGACGG had a PBM binding z-score of 2.09.
Same read-out and setting: under AGAATGAGGTTGTACGTAGATCAGGGAAGAAAGT stands 0.679.
For CCTAGCAGTCCAATCTGGGTCACTCAAGGCTTGA, the PBM binding z-score stood at 0.516.
The sequence AGAACGAGGGCACGCTGAGTCGATAGCAGAGTAG yielded a PBM binding z-score of 1.87.
The same measure, in the same setting: under AGAATGAGGTTATACGTATATCAGGGAAGAAAGT stands 1.42; under TCTAGTTGGTCAATGGTCACACACTCGAAATGCG, 1.16.
On to GGAACGAGGGCAAAGTAGATAGCATCTGTCGACG, for which the PBM binding z-score turned out to be 2.46.
On the same count and under the same terms, under AATACAGGGTCACTAGGACAGAGTAGGTACGAAT stands 2.9; under GTATCAAGGTGAATAGGTCGTTGATGAGTAGGCG, 0.056.
Same read-out and setting: the result for AGAATGTGGTTATACGTAGATCAGGGAAGAAAGT reads 0.187.
Still for that read-out and setting: under GCTCGGAGGACAAGGTCAGAGCTTTGTCCGTAGA stands 0.373; under CGTCAAAGTTCAACTAAGGTAGCGTAAAGCACGC, 4.42.
CCTTACGGGTCAAGCTTATAGCACGGGTGGTACG displayed a PBM binding z-score of 1.11.
On the same count and under the same terms, under TTACCAAGGTGAGCTGAGGTCGTTGACCCAACTC stands 0.101.
Still for that read-out and setting: the result for ATCTCGAGGTAAAGATAGTTCAGTGAATGCAAAT reads -0.272; that for GCGACTGGGGCAAAGCAGGTTACCATAAGGTTGG, -0.374.
CCCTACGGGTCAAGGTTATAGCACGGGTGGTACG returned a PBM binding z-score of 0.145.
Still for that read-out and setting: the result for TCATTTAGGTAATACAGGTGAAAGTCGGCATCTA reads 1.96.
Consider CCTCGGAGGAGAACAGGAGGTCAGAGCTGCCAGA, for which the PBM binding z-score was -0.274.
The same measure, in the same setting: the result for CCTGCTAGGTCATCGTCAGCTAATCTACAGTATG reads 2.37; that for CGTCCATGGTCAATGCTAGGTCAGTGAAAGCATT, 0.0994.
Still for that read-out and setting: the result for AGAACGAGGGCCCGCTGAGTTGATAGCAGAGTAG reads -0.659; that for CCGCGGAGGACAGAAGGTCAGAGCTGTCCGCTTT, 0.479.
On the same count and under the same terms, the result for TCTTGTAGATCAAGCAGGTTATGAAAGCCTGAGT reads 0.366; that for ACTAGCAAGCCAAGGGTCACTCAAGATTAGTCCG, 0.334; that for CTACCAAGGTGAACAAGGTCGCTGATTACTATTC, 0.77.
TCGAGTAGGTTACCAATGGGGTATTCAGCTTTCT came in with a PBM binding z-score of 0.563.

For a further assay, the system named is RXRa homodimer (NR concentration 180 nM). The description is as above. A digest of the protocol: as §1
For the sequence CAAACTAGGTCGAAGGTCAAAGTCGAGCCAACCA, the PBM binding z-score amounted to 6.86.
GCGACTGGGGCATCAGCAGGTTACTATAACTTAA showed a PBM binding z-score of 0.331.
Same read-out and setting: under CGAACGAGGCCATGAGTTGATAGCAAATGCCGAT stands 0.328.
The same measure, in the same setting: under ATCGAAATGTCGACGAGGTGAGTATACACCGTTT stands 0.492.
Same read-out and setting: the result for CCTACTGCGCCAAAAAGGTCATTGATGCCGATAA reads 5.56; that for TAGCCTAGGTCATGCGAGCCAGTATAGTGTCGGC, 3.03; that for CCTATTTGGTCAAGGTCACACACGCTATAGGTAC, 4.55.
The sequence GGAAAGAGGGCAAGTTGATAGCAGAGTTTGATGG returned a PBM binding z-score of 1.43.
For the sequence ATACGTAGGTTAGCTGGGGTCATTCAGACTAGGC, the PBM binding z-score stood at 5.42.
GGAACGAGGGCAAGTTTATAGCAGAGTTTGATGG had a PBM binding z-score of 0.81.
In the case of TAGCCTAGGTCAGATCGGGCCAGTTTACGCTATA, the PBM binding z-score stood at 1.21.
On to CCTTACGGCTCACGAGGTTATAGCACGACGAGCG, for which the PBM binding z-score came to 0.925.
On the same count and under the same terms, the result for GCTTTTAGATCAAGGTTAAGAAAGACTAAGCTAA reads 0.844; that for CGTCCAAGGTTAAAGGTCAGTGAAGAGATGACGG, 8.31.
AGAATGAGGTTGTACGTAGATCAGGGAAGAAAGT gave a PBM binding z-score of 0.32.
For the sequence CCTAGCAGTCCAATCTGGGTCACTCAAGGCTTGA, the PBM binding z-score amounted to 0.768.
The same measure, in the same setting: the result for AGAACGAGGGCACGCTGAGTCGATAGCAGAGTAG reads 1.29.
The sequence AGAATGAGGTTATACGTATATCAGGGAAGAAAGT gave a PBM binding z-score of 2.34.
Same read-out and setting: under TCTAGTTGGTCAATGGTCACACACTCGAAATGCG stands 0.996.
Sequence GGAACGAGGGCAAAGTAGATAGCATCTGTCGACG displayed a PBM binding z-score of 1.05.
AATACAGGGTCACTAGGACAGAGTAGGTACGAAT gave a PBM binding z-score of 5.5.
As for GTATCAAGGTGAATAGGTCGTTGATGAGTAGGCG, the PBM binding z-score was 1.81.
Same read-out and setting: the result for AGAATGTGGTTATACGTAGATCAGGGAAGAAAGT reads -0.0859; that for GCTCGGAGGACAAGGTCAGAGCTTTGTCCGTAGA, 2.33; that for CGTCAAAGTTCAACTAAGGTAGCGTAAAGCACGC, 4.96.
Sequence CCTTACGGGTCAAGCTTATAGCACGGGTGGTACG yielded a PBM binding z-score of 5.08.
Same read-out and setting: the result for TTACCAAGGTGAGCTGAGGTCGTTGACCCAACTC reads 2.03.
Still for that read-out and setting: the result for ATCTCGAGGTAAAGATAGTTCAGTGAATGCAAAT reads 0.518; that for GCGACTGGGGCAAAGCAGGTTACCATAAGGTTGG, 0.33.
With CCCTACGGGTCAAGGTTATAGCACGGGTGGTACG, the PBM binding z-score was 5.35.
Regarding TCATTTAGGTAATACAGGTGAAAGTCGGCATCTA, the PBM binding z-score came to 1.33.
The sequence CCTCGGAGGAGAACAGGAGGTCAGAGCTGCCAGA came in with a PBM binding z-score of 1.76.
Still for that read-out and setting: under CCTGCTAGGTCATCGTCAGCTAATCTACAGTATG stands 3.06.
The same measure, in the same setting: the result for CGTCCATGGTCAATGCTAGGTCAGTGAAAGCATT reads 0.519; that for AGAACGAGGGCCCGCTGAGTTGATAGCAGAGTAG, -0.399.
Same read-out and setting: under CCGCGGAGGACAGAAGGTCAGAGCTGTCCGCTTT stands 2.27; under TCTTGTAGATCAAGCAGGTTATGAAAGCCTGAGT, 0.465; under ACTAGCAAGCCAAGGGTCACTCAAGATTAGTCCG, 3.69.
In turn, CTACCAAGGTGAACAAGGTCGCTGATTACTATTC came in with a PBM binding z-score of 1.8.
In the case of TCGAGTAGGTTACCAATGGGGTATTCAGCTTTCT, the PBM binding z-score was 0.443.
